Laboratory results reported in paper PMC5892938, “SARNAclust: Semi-automatic detection of RNA protein binding motifs from immunoprecipitation data”.
The full ranking holds about 11,000 sequences; the median of “log2 fold change” is about 0.00022, and the highest 2% start at about 0.34. The list shows a part of the results.

Target: GST-SBP-SLBP (stem-loop binding protein) (Homo sapiens, UniProt Q14493 1-270)
Assay: targeted RNA Bind-n-Seq; RBNS binding buffer: 25 mM Tris pH 7.5, 150 mM KCl, 3 mM MgCl2, 0.1% Tween, 0.5 mg/mL BSA, 1 mM DTT; 27 nM protein, 750 pM RNA pool; temperature not stated; high values mean tight binding
Conditions: protein: recombinant; tags: N-terminal GST and SBP (pGEX6P1-SBP); structured_RNA
Method in brief: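 The protein, carrying a GST-SBP tag, was produced in Rosetta(DE3) pLysS E. coli, purified on glutathione, and mixed at 27 nM with 750 pM of a designed RNA oligo pool made by T7 transcription in RBNS binding buffer. RNA that bound was reverse transcribed using a barcoded primer of 10 nucleotides, amplified by PCR and sequenced on a MiSeq with 200-cycle paired-end reads. FLASH joined the reads, HISAT2 aligned them, and they were collapsed by barcode before the binding signal was taken as the DEseq binary-logarithm fold change of read counts for each sequence.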

Sequence	binding signal
GGUCACGUCUCAAUCAACUCCUCGGAGGGGGGGAAAACCCCUUUACCCUCACAUUCAACAGCUCGCAGUCAAG	0.424 ± 0.434 log2 fold change
GGUCACGUCUCAAUCAACUCCUCGGAGGGGGGGAAAACCCCUUUACCCUCAUAUUCAACAGCUCGCAGUCAAG	0.374 ± 0.433 log2 fold change
GGUCACGUCUCAAUCAACUCUCCAGAGGGGGGGAAAACCCCUUUACCCUCACAUUCAACAGCUCGCAGUCAAG	0.328 ± 0.444 log2 fold change
GGUCACGUCUCAAUCAACUCUCCAGAGGGGGGGAAAACCCCUUUGCCCUCCACAUCAACAGCUCGCAGUCAAG	0.318 ± 0.411 log2 fold change
GGUCACGUCUCAAUCAACUCAUCAGAGGGGGGGAAAACCCCUUUGCCCUCCACAUCAACAGCUCGCAGUCAAG	0.401 ± 0.446 log2 fold change
GGUCACGUCUCAAUCAACUCCCCAGAGGGGGGGAAAACCCCUUUGCCCUCAAUAUCAACAGCUCGCAGUCAAG	0.552 ± 0.441 log2 fold change
GGUCACGUCUCAAUCAACUCCUCAGAGGGGGGGAAAACCCCUUUGCCCUCCAAAUCAACAGCUCGCAGUCAAG	0.317 ± 0.412 log2 fold change
GGUCACGUCUCAAUCAACUCCACAGAGGGGGGGAAAACCCCUUUGCCCUCCAUAUCAACAGCUCGCAGUCAAG	0.437 ± 0.447 log2 fold change
GGUCACGUCUCAAUCAACUCAGAAGAGGGGGGGAAAACCCCUUUGCCCUCCAUAUCAACAGCUCGCAGUCAAG	0.327 ± 0.401 log2 fold change
GGUCACGUCUCAAUCAACUCAUCCCCCAGGGAAAGCCCUGGCUUACUCAACAGCUCGCAGUCAAG	0.352 ± 0.269 log2 fold change
GGUCACGUCUCAAUCAACUCAAUCCCCAGGGAAAUCCCUGGCUUACUCAACAGCUCGCAGUCAAG	0.371 ± 0.289 log2 fold change
GGUCACGUCUCAAUCAACUCAUUUCCCAGGGAAAGCCCUGGUAAUCUCAACAGCUCGCAGUCAAG	0.334 ± 0.275 log2 fold change
GGUCACGUCUCAAUCAACUCAUUCCCCAGGGAAAGCCCUGGCUUUUUCAACAGCUCGCAGUCAAG	0.512 ± 0.316 log2 fold change
GGUCACGUCUCAAUCAACUCUAUCCCCAGGGAAACCCCUGGCUUACUCAACAGCUCGCAGUCAAG	0.376 ± 0.273 log2 fold change
GGUCACGUCUCAAUCAACUCUAUCCCCAGGGAAAGCCCUGGCUUACUCAACAGCUCGCAGUCAAG	0.3 ± 0.283 log2 fold change
GGUCACGUCUCAAUCAACUCAGUCCCCAGGGAAAGCCCUGGCAUAUUCAACAGCUCGCAGUCAAG	0.34 ± 0.375 log2 fold change
GGUCACGUCUCAAUCAACUCUUUUUCCAGGGAAAGCCCUGGCUAUGUCAACAGCUCGCAGUCAAG	0.31 ± 0.256 log2 fold change
GGUCACGUCUCAAUCAACUCAGUUCCCAGGGAAAGCCCUGGCAUUUUCAACAGCUCGCAGUCAAG	0.449 ± 0.362 log2 fold change
GGUCACGUCUCAAUCAACUCUUCUUCCAGGGAAAGCCCUGGCUAUUUCAACAGCUCGCAGUCAAG	0.333 ± 0.251 log2 fold change
GGUCACGUCUCAAUCAACUCAACUCCCAGGGAAAUCCCUGGUUAUCUCAACAGCUCGCAGUCAAG	0.334 ± 0.284 log2 fold change
GGUCACGUCUCAAUCAACUCAUCCCCCAGGGAAAUCCCUGGCUUACUCAACAGCUCGCAGUCAAG	0.468 ± 0.259 log2 fold change
GGUCACGUCUCAAUCAACUCUUUUUCCAGGGAAAGCCCUGGCAUGUUCAACAGCUCGCAGUCAAG	0.337 ± 0.241 log2 fold change
GGUCACGUCUCAAUCAACUCAAUCCCCAGGGAAAUCCCUGGUUUACUCAACAGCUCGCAGUCAAG	0.393 ± 0.26 log2 fold change
GGUCACGUCUCAAUCAACUCAUCUUCCAGGGAAAGCCCUGGCUUUCUCAACAGCUCGCAGUCAAG	0.425 ± 0.292 log2 fold change

Sequence	binding signal
GGUCACGUCUCAAUCAACUCAUCCUCCAGGGAAACCCCUGGCUAUUUCAACAGCUCGCAGUCAAG	0.363 ± 0.269 log2 fold change
GGUCACGUCUCAAUCAACUCUAUCUCCAGGGAAAGCCCUGGUUAUCUCAACAGCUCGCAGUCAAG	0.334 ± 0.307 log2 fold change
GGUCACGUCUCAAUCAACUCUAUCUCCAGGGAAACCCCUGGCUAACUCAACAGCUCGCAGUCAAG	0.366 ± 0.263 log2 fold change
GGUCACGUCUCAAUCAACUCAUCCUCCAGGGAAACCCCUGGCUAUCUCAACAGCUCGCAGUCAAG	0.3 ± 0.279 log2 fold change
GGUCACGUCUCAAUCAACUCUAUCUCCAGGGAAACCCCUGGCAAACUCAACAGCUCGCAGUCAAG	0.323 ± 0.268 log2 fold change
GGUCACGUCUCAAUCAACUCUAUCUCCAGGGAAAGCCCUGGCUUACUCAACAGCUCGCAGUCAAG	0.329 ± 0.278 log2 fold change
GGUCACGUCUCAAUCAACUCUAUCUCCAGGGAAAACCCUGGCUAUUUCAACAGCUCGCAGUCAAG	0.433 ± 0.244 log2 fold change
GGUCACGUCUCAAUCAACUCAAUCUCCAGGGAAAGCCCUGGCUAACUCAACAGCUCGCAGUCAAG	0.405 ± 0.277 log2 fold change
GGUCACGUCUCAAUCAACUCUAUCUCCAGGGAAAACCCUGGCUAACUCAACAGCUCGCAGUCAAG	0.369 ± 0.3 log2 fold change
GGUCACGUCUCAAUCAACUCUAUCCCCAGGGAAAACCCUGGCUAUCUCAACAGCUCGCAGUCAAG	0.336 ± 0.26 log2 fold change
GGUCACGUCUCAAUCAACUCAUCUCCCAGGGAAAACCCUGGCUAUCUCAACAGCUCGCAGUCAAG	0.3 ± 0.284 log2 fold change
GGUCACGUCUCAAUCAACUCAUUUUCCAGGGAAAUCCCUGGCAUAUUCAACAGCUCGCAGUCAAG	0.33 ± 0.202 log2 fold change
GGUCACGUCUCAAUCAACUCAUCCUCCAGGGAAAACCCUGGCAUAUUCAACAGCUCGCAGUCAAG	0.384 ± 0.243 log2 fold change
GGUCACGUCUCAAUCAACUCUCUAGAGGGGGGGAAAACCCCUUUGCCCUCACACUCAACAGCUCGCAGUCAAG	0.353 ± 0.4 log2 fold change
GGUCACGUCUCAAUCAACUCUCUAGAGGGGGGGAAAACCCCUUUGCCCUCACUAUCAACAGCUCGCAGUCAAG	0.386 ± 0.408 log2 fold change
GGUCACGUCUCAAUCAACUCUUAAGAGGGGGGGAAAACCCCUUUGCCCUCACACUCAACAGCUCGCAGUCAAG	0.323 ± 0.393 log2 fold change
GGUCACGUCUCAAUCAACUCAAAAGAGGGGGGGAAAACCCCUUUACCCUCAUAUUCAACAGCUCGCAGUCAAG	0.449 ± 0.451 log2 fold change
GGUCACGUCUCAAUCAACUCAAAAGAGGGGGGGAAAACCCCUUUACCCUCAUCUUCAACAGCUCGCAGUCAAG	0.535 ± 0.407 log2 fold change
GGUCACGUCUCAAUCAACUCCAAAGAGGGGGGGAAAACCCCUUUACCCUCAUCUUCAACAGCUCGCAGUCAAG	0.443 ± 0.434 log2 fold change
GGUCACGUCUCAAUCAACUCUAUUUCCAGGGAAAUCCCUGGCUAACUCAACAGCUCGCAGUCAAG	0.335 ± 0.258 log2 fold change
GGUCACGUCUCAAUCAACUCUAUUUCCAGGGAAAUCCCUGGCUUAUUCAACAGCUCGCAGUCAAG	0.488 ± 0.245 log2 fold change
GGUCACGUCUCAAUCAACUCAAUCCCCAGGGAAAUCCCUGGCAUUCUCAACAGCUCGCAGUCAAG	0.318 ± 0.264 log2 fold change
GGUCACGUCUCAAUCAACUCAUUCCCCAGGGAAAUCCCUGGCUUAUUCAACAGCUCGCAGUCAAG	0.349 ± 0.307 log2 fold change
GGUCACGUCUCAAUCAACUCAUCUCCCAGGGAAAUCCCUGGCUUAUUCAACAGCUCGCAGUCAAG	0.417 ± 0.302 log2 fold change
